According to PubChem BioAssay AID540321 (Johns Hopkins Ion Channel Center, 2011):
Active and inactive are the calls of the source.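 How the source made its calls: active means Inhibition of the Kir2.1 potassium channel over 30% at some tested dose, plus a fitted dose response curve; inactive means no Kir2.1 inhibition at any dose, or no curve fitted.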

Target: Inward rectifier potassium channel 2 (Mus musculus) (UniProt P35561)
Experiment: Kir2.1 channel inhibition, specificity check, SAR follow-up, selectivity assay for KCNK9 inhibitor project, cell-based, FluxOR thallium flux, CRC round 2 (AID 540321)
Settings: Kir2.1-expressing cells; series mostly up to 30 µM

Inward rectifier potassium channel 2 (Mus musculus), sequence (P35561 whole entry, looked up): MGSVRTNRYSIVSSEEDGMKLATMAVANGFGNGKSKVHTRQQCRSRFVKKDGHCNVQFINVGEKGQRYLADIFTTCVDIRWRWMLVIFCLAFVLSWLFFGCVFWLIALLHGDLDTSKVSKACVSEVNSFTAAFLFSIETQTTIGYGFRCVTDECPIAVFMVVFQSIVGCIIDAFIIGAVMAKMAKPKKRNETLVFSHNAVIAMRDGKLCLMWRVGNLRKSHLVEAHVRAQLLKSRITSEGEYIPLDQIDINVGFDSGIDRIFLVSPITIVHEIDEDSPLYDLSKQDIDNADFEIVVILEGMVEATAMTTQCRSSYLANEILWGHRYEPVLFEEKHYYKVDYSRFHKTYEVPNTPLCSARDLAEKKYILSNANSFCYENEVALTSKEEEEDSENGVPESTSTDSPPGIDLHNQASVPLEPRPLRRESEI

outcome, inactive:
O=C(Nc1cccc(NC(=O)c2ccccc2)c1)c1ccccc1
O=C(Nc1cccc(NC(=O)c2ccccc2Cl)c1)c1ccccc1
Cc1cccc(C(=O)Nc2cccc(NC(=O)c3ccccc3Cl)c2)c1
Cc1cccc(C(=O)Nc2ccccc2NC(=O)c2ccccc2)c1
O=C(Nc1cccc(NC(=O)c2ccc(C(F)(F)F)cc2)c1)c1ccccc1
CC(C1CC2CCC1C2)n1c(-c2ccco2)n[nH]c1=S (stereo not given)
O=C(Nc1cccc(NC(=O)c2ccccn2)c1)c1ccccc1
COc1ccc(-c2n[nH]c(=S)n2C(C)C2CC3CCC2C3)cc1 (stereo not given)
O=C(Nc1cccc(NC(=O)c2cccc(C(F)(F)F)c2)c1)c1ccccc1
Cc1cccc(C(=O)Nc2cccc(NC(=O)c3ccncc3)c2)c1
CCOc1ccccc1NC(=O)c1cccc(NC(=O)C(C)(C)C)c1
CCOc1ccc(NC(=O)c2cccc(NC(=O)C3CCCC3)c2)cc1
Cc1ccc(-c2n[nH]c(=S)n2C(C)C2CC3CCC2C3)cc1 (stereo not given)
COc1ccccc1NC(=O)c1cccc(NC(=O)CC2CCCC2)c1
Cc1cccc(C(=O)Nc2cccc(NC(=O)c3cccc(C(F)(F)F)c3)c2)c1
CCOc1ccccc1C(=O)Nc1cccc(NC(=O)c2cccc(C)c2)c1
Cc1cccc(C(=O)Nc2cccc(NC(=O)c3ccccc3C)c2)c1
CC(C1CC2CCC1C2)n1c(-c2ccc(Cl)cc2)n[nH]c1=S (stereo not given)
Cc1cccc(C(=O)Nc2cccc(NC(=O)c3ccco3)c2)c1
CCOc1ccccc1NC(=O)c1cccc(NC(=O)CC2CCCC2)c1
COc1ccccc1C(=O)Nc1cccc(NC(=O)c2ccccc2OC(F)(F)F)c1
CC(C)(C)c1ccc(C(=O)Nc2cccc(NC(=O)c3ccccc3)c2)cc1
CCOc1ccccc1NC(=O)c1cccc(NC(=O)C2CCOC2)c1 (stereo not given)
CCOc1ccccc1NC(=O)c1cccc(NC(=O)c2cccc(OC)c2)c1
CCOc1ccccc1NC(=O)c1cccc(NC(=O)c2ccc(C)cc2)c1
COc1ccccc1NC(=O)c1cccc(NC(=O)C2CCCCC2)c1
CCOc1ccccc1NC(=O)c1cccc(NC(=O)c2cccc(C(F)(F)F)c2)c1
CCOc1ccccc1NC(=O)c1cccc(NC(=O)c2cccc(C)c2)c1
Cc1cccc(C(=O)Nc2cccc(NC(=O)c3cccs3)c2)c1
Cc1cccc(C(=O)Nc2cccc(NC(=O)c3ccc(C(F)(F)F)cc3)c2)c1
CCOc1ccccc1NC(=O)c1cccc(NC(=O)CC2CCCCC2)c1
O=C(Nc1cccc(NC(=O)c2ccc(F)cc2)c1)c1ccccc1
COc1cccc(-c2n[nH]c(=S)n2C(C)C2CC3CCC2C3)c1 (stereo not given)
O=C(Nc1cccc(NC(=O)c2cccc(Cl)c2)c1)c1ccccc1
COc1ccc(C(=O)Nc2cccc(NC(=O)c3ccccc3)c2)cc1
